For 14 compounds, Potency results are on record in PubChem BioAssay (NCATS).

Results filed as inconclusive are left out. Active and inactive are the calls of the source. The call rests on the fitted dose curve; in most records, active means well fitted cell-killing curve with a large enough effect; inconclusive means small, poorly fitted or top-dose-only effect, or effect the other way; inactive means no such curve, though single readings can be large or run the other way.

Assay [1] in a line: Quantitative High-Throughput drug screen in 47 multiple myeloma cell lines against the NCATS MIPE library collection: FR4_PLB cell viability assay (AID 1918924; further: nearly all actives have a fitted effect of over 35% in size). Put shortly:
(§1)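 qHTS of the MIPE 4.0 collection: 500 myeloma cells/well, 48 h drug exposure at 37C in 5% CO2, then CellTiter-Glo for 5 min at room temperature before luminescence reading.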

Assay [2] is described as follows: Quantitative High-Throughput drug screen in 47 multiple myeloma cell lines against the NCATS MIPE library collection: Delta47_JCRB cell viability assay (AID 1918925; further: nearly all actives have a fitted effect of over 45% in size). Summed up: (§2)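 Luminescent ATP measurement with CellTiter-Glo gives viability, scaled between DMSO-only wells (100%) and media-only wells (0%). Cells, 500 per well, faced library compounds for 48 hours at 37C.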

The nature of assay [3]: Quantitative High-Throughput drug screen in 47 multiple myeloma cell lines against the NCATS MIPE library collection: EJM_DSMZ cell viability assay (AID 1918926; further: nearly all actives have a fitted effect of over 30% in size). Put shortly:
as §2

Assay [4] in a line: Quantitative High-Throughput drug screen in 47 multiple myeloma cell lines against the NCATS MIPE library collection: AMO1_DSMZ cell viability assay (AID 1918927; further: nearly all actives have a fitted effect of over 30% in size). Summed up:
as §2

Assay [5] can be described thus: Quantitative High-Throughput drug screen in 47 multiple myeloma cell lines against the NCATS MIPE library collection: ARP1_JJKsccF8 cell viability assay (AID 1918928; further: nearly all actives have a fitted effect of over 40% in size). Put shortly:
(§3)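 Each line was plated at 500 cells/well and treated 48 h with library drugs. Viability came from CellTiter-Glo luminescence relative to DMSO and cell-free medium controls.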

Assay [6] is described as follows: Quantitative High-Throughput drug screen in 47 multiple myeloma cell lines against the NCATS MIPE library collection: ARD_JJKsccE7 cell viability assay (AID 1918929). Put shortly:
as §2

The nature of assay [7]: Quantitative High-Throughput drug screen in 47 multiple myeloma cell lines against the NCATS MIPE library collection: Karpas620_DSMZ cell viability assay (AID 1918959). Further: nearly all actives have a fitted effect of over 30% in size. Put shortly:
as §1

Assay [8] can be described thus: Quantitative High-Throughput drug screen in 47 multiple myeloma cell lines against the NCATS MIPE library collection: KMM1_JCRB cell viability assay (AID 1918960). Further: nearly all actives have a fitted effect of over 30% in size. Put shortly: as §3
Assay [9] is described as follows: Quantitative High-Throughput drug screen in 47 multiple myeloma cell lines against the NCATS MIPE library collection: Karpas417_ECACC cell viability assay (AID 1918961). Conditions: Karpas417 myeloma viability, CellTiter-Glo ATP luminescence, 48 h; viability (% of DMSO): at 45.8 µM (top of the series). Summed up: as §2
Potency means the concentration at half of the fitted maximal effect.

Turning to `CCCCC[C@H](O)C=C[C@H]1[C@H](O)CC(=O)[C@H]1CCCCCCC(=O)O`, the Potency result in assay [1], in assay [2], in assay [3], in assay [4], in assay [6] and in assay [7] was “inactive” in each case. Further, in assay [8], the Potency result was “inactive”. Further, in assay [5], the Potency is 23.5 µM (active).
Consider `Cc1[nH]c(C=C2C(=O)Nc3ccc(S(=O)(=O)N(C)c4cccc(Cl)c4)cc32)c(C)c1C(=O)N1CCN(C)CC1`, for which the Potency in assay [1] is 26.4 µM (active); in assay [2] it was 14.8 µM (active); in assay [3], 23.5 µM (active); in [4], 5.9 µM (active); in [5], 23.5 µM (active); in assay [6], 6.62 µM (active). In addition, the Potency is 9.35 µM (active) in assay [7], 6.62 µM (active) in assay [8] and 3.72 µM (active) in [9].
`C[C@@H](O)[C@H]1C(=O)N2C(C(=O)OCOC(=O)C(C)(C)C)=C(SC3CN(C4=NCCS4)C3)[C@H](C)[C@H]12`: the Potency entry in [1], in [2], in assay [3], in [4], in assay [5] and in [7] was “inactive” throughout.
Take `CC1(C)C(N(O)C(=O)Nc2ccc(Cl)cc2)N(c2ccc(Cl)cc2)C(=O)N1CC(=O)NN=CC=Cc1ccc([N+](=O)[O-])o1` (stereo not given): the Potency was 13.2 µM (active) in assay [1], 7.43 µM (active) in assay [2], 16.6 µM (active) in assay [3] and 7.43 µM (active) in [5]. The Potency result in assay [4], in [6], in [7] and in [8] was “inactive” each time.
Turning to `O=C(O)C1=NC(C(=O)O)CC(C=CN2c3cc(O)c(OC4OC(CO)C(O)C(O)C4O)cc3CC2C(=O)O)=C1` (stereo not given), the Potency entry in assay [1], in assay [2], in [3], in assay [7], in [8] and in [9] was “inactive” throughout.
Take `CCN(CC)CCCCNc1nc2cc(Cl)c(Cl)cc2nc1-c1ccc(-c2cccs2)s1`: the Potency in [1] is 10.5 µM (active); in assay [2] it was 7.43 µM (active); in [3], 11.8 µM (active); in assay [4], 6.62 µM (active); in assay [5] it was 7.43 µM (active); in assay [7], 9.35 µM (active). Besides, the Potency in assay [8] is 9.35 µM (active).
On to `CCC(=C(c1ccc(O)cc1)c1ccc(OCCNC)cc1)c1ccccc1`, for which the Potency was 26.4 µM (active) in [1]; 5.9 µM (active) in [2]; 23.5 µM (active) in assay [3]; 20.9 µM (active) in [4]; 26.4 µM (active) in [7].
On to `CCC(c1ccc(O)cc1)C(CC)c1ccc(O)cc1` (stereo not given), for which the Potency in assay [1] is 5.26 µM (active); in assay [2], 0.0026 µM (active); in assay [3] it was 0.935 µM (active); in assay [5] it was 7.43 µM (active). For the same compound, the Potency result in [6], in [7] and in assay [8] was “inactive” throughout.
As for `O=C1NC(=O)C(c2cnc3ccccn23)=C1c1cn2c3c(cccc13)CN(C(=O)N1CCOCC1)CC2`, the Potency in [1] was 0.0053 µM (active); in assay [2] it was 1.05 µM (active); in assay [3], 0.187 µM (active); in [5] it was 0.0066 µM (active); in assay [6] it was 0.0042 µM (active); in [8], 13.2 µM (active).
In the case of `CN(C)S(=O)(=O)c1ccc2c(c1)C(=Cc1cc3c([nH]1)CCCC3)C(=O)N2`, the Potency in [1] is 2.35 µM (active); in [2], 2.96 µM (active); in [3], 4.69 µM (active); in [6] it was 8.33 µM (active); in assay [7], 1.87 µM (active); in assay [9] it was 1.32 µM (active). For the same compound, the Potency result in assay [8] is “inactive”.
Regarding `CCCCOCCOc1nc(-c2ccc(C(=O)O)c(F)c2)sc1C`, the Potency entry in assay [1], in assay [2], in assay [3], in assay [4], in assay [8] and in [9] was “inactive” throughout.
Consider `O=c1[nH]c(=O)n([C@H]2C[C@@H](O)[C@@H](CO)O2)cc1C(F)(F)F`, for which the Potency entry in [1] and in [7] was “inactive” in each case. Besides, the Potency was 5.26 µM (active) in assay [2], 1.66 µM (active) in assay [3] and 1.32 µM (active) in assay [6].
`C[C@@H]1O[C@@H](O[C@H]2CC[C@@]3(C)[C@H](CC[C@@H]4[C@H]3C[C@@H](O)[C@]3(C)[C@@H](C5=CC(=O)OC5)CC[C@]43O)C2)C[C@H](O)[C@@H]1O[C@H]1C[C@H](O)[C@H](O[C@H]2C[C@H](O)[C@@H](O)[C@@H](C)O2)[C@H](C)O1` (stereo in doubt): the Potency was 0.0762 µM (active) in [1]; 0.241 µM (active) in assay [2]; 0.27 µM (active) in [3]; 0.0679 µM (active) in [4]; 0.171 µM (active) in [5]; 0.171 µM (active) in assay [7]. The Potency was 0.0762 µM (active) in assay [8] and 0.152 µM (active) in assay [9].
Regarding `Fc1ccc(C(c2ccc(F)cc2)N2CCN(CC=Cc3ccccc3)CC2)cc1`, the Potency entry in [1], in [2], in [3], in assay [4], in assay [6] and in [7] was “inactive” each time. In addition, in assay [8], the Potency result is “inactive”.
